# The whole screen tested about 64,000 compounds, of which about 1,900 (3%) were called active. What follows is part of a selection rich in actives, with near analogues and random picks from the rest. Unmarked numbers belong to inactive results.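 Rule for the calls: active = fluorescence rise, raw or as B-score row- and column-corrected plate score, outside the 99.7% band of its plate's samples, either direction; inactive = the rest.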
# System: Muscarinic acetylcholine receptor M1
# Experiment: M1 muscarinic receptor agonists, primary screen, CHO-M1 cells, Fluo-4 calcium, agonist mode (AID 626)
# Details: Fluo-4 calcium fluorescence, at 10 µM, stronger effect = higher value
row,Compound,B-score
1,COc1ccc(CCNC(=O)C2CCN(c3nn4c(=O)cc(C)nc4s3)CC2)cc1OC,4.73 (active)
2,c1cnn(-c2cc(N3CCOCC3)ncn2)c1,-2.54 (active)
3,COc1ccc2[nH]c(=O)c(CN(Cc3nnnn3CCc3ccccc3)CC3CCCO3)cc2c1 (configuration not stated),0.197
4,CCC(=O)Nc1ccc(C(=O)Nc2ccc3c(c2)C(=O)N(CC2CCCO2)C3=O)cc1 (configuration not stated),0.81
5,CC(C)n1c(SCC(=O)Nc2ccccc2N2CCCCC2)nc2c1c(=O)n(C)c(=O)n2C,0.367
6,CCc1ccc(Nc2ncc3c(n2)CC(c2ccco2)CC3=O)cc1 (configuration not stated),0.24
7,Cc1cc(NC(=O)COc2ccc(Cl)cc2Cl)n(CCC#N)n1,-2.93 (active)
8,Nc1nnc(SCCN2C(=O)c3ccccc3S2(=O)=O)s1,1.12
9,Cc1cc(=O)cc(C)[nH]1,-0.0108
10,Cc1oc(CC(C)C)c(CN2CCCC2)c1C(=O)O,0.845
11,CCC(C(=O)NC1CCCC1)N(C(=O)c1snc(C(N)=O)c1N)c1ccc2c(c1)OCCO2 (configuration not stated),-0.647
12,Cn1c(SCC(=O)c2cccs2)nnc1-c1ccco1,-0.304
13,CC1=C2C(=O)OC(c3ccoc3)C2(C)CCC1 (configuration not stated),-1.22
14,Cc1ccc(S(=O)(=O)NCc2csc(C)n2)c(C)c1,-0.841
15,O=C(NCc1cn2ccsc2n1)Nc1cccc(Cl)c1,-0.0716
16,CC(C)(C)c1cc(CN2CCN(CCC#N)CC2)cc(C(C)(C)C)c1O,25.1 (active)
17,Cc1ccc(C(=O)COc2cccc(NC(=O)c3ccco3)c2)cc1,1.03 (active)
18,O=C(NCc1ccccn1)c1cc2ccccc2oc1=O,-0.243
19,COc1cccc(-n2cc3c(c2-c2ccccc2)c(=O)n(C)c(=O)n3C)c1,7.45 (active)
20,Cc1cc(=O)n2nc(N3CCCC(C(=O)NCCC4=CCCCC4)C3)sc2n1 (configuration not stated),-0.152
21,CC(=O)Nc1cccc(Oc2cc(C#N)c(C#N)cc2N2CCOCC2)c1,0.0039
22,COc1ccccc1CNC(=O)C1CCCN(S(=O)(=O)c2cccc3cccnc23)C1 (configuration not stated),0.00364
23,O=C(OCCO)c1cc(Cl)c(C(=O)OCCO)cc1Cl,0.283
24,CCC1(C)Cc2c(sc3nc4n(c(=O)c23)CCCS4)CO1 (configuration not stated),-0.146
25,CN(C)/C=C/c1c(C#N)c(=O)ncn1Cc1ccccc1,1.01

row,Compound,B-score
1,CCC(=O)N(Cc1cc2cc(OC)ccc2[nH]c1=O)c1ccccc1C,-0.55
2,Cc1cc(C)nc(SCc2nnc(SCC(=O)Nc3ncc(C)s3)n2Cc2ccco2)n1,0.0432
3,COc1ccccc1Nc1nc(N)nc(CN(C)C2CCCCC2)n1,0.169
4,Cc1cc(NC(=O)COC(=O)c2ccc(F)c(S(=O)(=O)N3CCOCC3)c2)no1,0.164
5,O=C(CSc1nnc(-c2ccco2)n1Cc1ccccc1)NC(=O)NCc1ccco1,2.23 (active)
6,CCC(C)(C)NC(=O)C(c1cccn1C)N(Cc1ccc(C)cc1)C(=O)Cn1nnc2ccccc21 (configuration not stated),-0.864
7,O/N=C1\CC2(Cc3nonc31)OCCO2,-0.542
8,CCOc1cccc(/C(O)=C2/C(=O)C(=O)N(CCOC)C2c2ccncc2)c1 (configuration not stated),-0.0327
9,CCOC(=O)N1CC=C2C(C#N)=C(N)C(C#N)(C#N)[C@H](c3cccs3)[C@H]2C1,3.8
10,CCOc1ccc(NC(=O)CC2NCCNC2=O)cc1 (configuration not stated),0.571
11,CN1C(=O)c2ccc(NC(=O)C3CCCCC3)cc2C1=O,-1.25
12,COC(=O)c1cn(C)c2ccc(S(=O)(=O)N3CC(C)CC(C)C3)cc2c1=O (configuration not stated),-0.784
13,COc1ccc(CCn2c(-c3ccco3)nc3nc4ccccc4nc32)cc1OC,5.87 (active)
14,CCN=C1SC(CC(=O)Nc2ccc(C)cc2)C(=O)N1CC (configuration not stated),5.15 (active)
15,COc1ccc(-c2nnco2)cc1OC,0.77
16,COc1ccc2nc(N3CCCC(O)C3)c(C#N)cc2c1 (configuration not stated),15 (active)
17,O=C1c2ccccc2-c2ncnc3c(N4CCOCC4)cc(N4CCOCC4)c1c23,2.4 (active)
18,CCn1c(SCCC(C)C)nnc1-c1c[nH]c2ccccc12,0.584
19,CCOc1ccc(NCCC(=O)c2ccc3c(c2)OCO3)cc1,-0.0168
20,C=C1c2cc(CC)ccc2NC(=O)N1c1ccc(C)cc1,-1.17
21,COc1ccc(N(C(=O)c2cccnc2)S(=O)(=O)c2ccc3c(c2)n(C)c(=O)n3C)cc1,3.89 (active)
22,Cc1ccc(C(c2sc3nc(C)nn3c2O)N2CCN(c3ccccc3)CC2)cc1 (configuration not stated),-0.274
23,FC(F)(F)COc1nc(N2CCCCC2)nc(N2CCNCC2)n1,6.73 (active)
24,CCOC(=O)c1ccccc1NC(=O)CC1Nc2ccccc2NC1=O (configuration not stated),14.3 (active)
25,CCOc1cc(NC(=O)c2ccco2)c(OCC)cc1NC(=O)COc1ccccc1,0.0561

row,Compound,B-score
1,CN1CCN(S(=O)(=O)c2ccc3[nH]cc(C(=O)O)c(=O)c3c2)CC1,0.537
2,COc1ccccc1OCCOc1ccc(/C=N/n2cnnc2)cc1,-1.48
3,O=C(NCCSc1ccccc1)c1ccco1,0.47
4,c1n[nH]c(NCc2ccc3c(c2)OCO3)n1,2.68 (active)
5,Cc1cccc2cc(C#N)c(N3CCCC3)nc12,1.26
6,COc1ccc(C2C(C(=O)N3CCN(c4ccc(OC)cc4)CC3)c3ccccc3C(=O)N2C)cc1 (configuration not stated),4.34 (active)
7,CCOc1cc(/C=N/O)cc(Br)c1OC,0.00429
8,CCOC(=O)CSc1nc2c(sc(=S)n2CCc2ccccc2)c(=O)n1Cc1ccco1,7.17 (active)
9,CCOC(=O)C1CCCN(C(=O)Cn2ncc3c(=O)oc4ccc(C)cc4c32)C1 (configuration not stated),-0.657
10,COCCn1c(CN(Cc2ccccc2)Cc2ccccc2)nc2c1c(=O)n(C)c(=O)n2C,0.66
11,O=C(C1CCC1)N1CCc2cc(S(=O)(=O)NCc3cccnc3)ccc21,-2.04
12,O=C(CN(Cc1ccccc1)C(=O)c1ccc2c(c1)OCCO2)NCc1ccc2c(c1)OCO2,0.89
13,CCOc1ccc2nc(NCCNS(=O)(=O)c3ccccc3)c(C#N)cc2c1,-0.354
14,Cc1cccc(C)c1NC(=O)N1CC=C(n2c(=O)[nH]c3ccccc32)CC1,1.14
15,O=C(CC1NCCNC1=O)Nc1ccc(Oc2ccccc2)cc1 (configuration not stated),1.02
16,COc1cc(C(=O)Nc2nccs2)cc(OC)c1OC,1.84
17,N#C/C=C\Oc1ccc(Cl)cc1N,0.000464
18,COc1ccc(CCNc2ncnc3nc[nH]c23)cc1OC,-0.961
19,O=C(Nc1nc(-c2ccncc2)cs1)C1COc2ccccc2O1 (configuration not stated),-1.04
20,C1=C(CCNc2ncnc3c2cnn3-c2ccccc2)CCCC1,0.14
21,Cc1ccc(Cn2ccc(NC(=O)c3cc(C(C)C)on3)n2)cc1,-1.01
22,CS(=O)(=O)N(CC(=O)N1CCOCC1)c1ccc2c3c(cccc13)CC2,0.155
23,CCOC(=O)c1cc(-c2ccc(Cl)s2)nc2c1c(C)nn2C,0.0112
24,CCOC(=O)c1ccc(NC(=O)CSc2nnc(COc3ccccc3OC)n2C)cc1,0.692
25,CC1=NC2(CCCc3c2no[n+]3[O-])N(O)C1(C)C (configuration not stated),-0.303

row,Compound,B-score
1,O=C(Nc1cccc(-c2nnc(-c3ccccc3)o2)c1)C1CCCO1 (configuration not stated),8.44 (active)
2,COCCN1C(=O)c2oc3c(C)cc(C)cc3c(=O)c2C1c1cccc(O)c1 (configuration not stated),0.00288
3,COc1ccccc1NC1=NC2(CCCC2)N=C(N)N1,0.458
4,O=C(CSc1nnc(Cn2cnc3ccccc32)o1)c1ccccc1,2.49 (active)
5,O=C(CN1CCN(c2nc(-c3ccccc3)cs2)CC1)NCc1ccc2c(c1)OCO2,-0.269
6,Cc1ccc(S(=O)(=O)Nc2ccc3ncccc3c2)cc1,3.16 (active)
7,COc1ccc(C)cc1NC(=O)c1[nH]c(C)c(C(C)=O)c1C,1.04
8,Cc1cc(NC(=O)CCC2COc3ccccc3O2)no1 (configuration not stated),-0.76
9,Cn1c(=O)c2c(nc(NCCc3ccccc3)n2Cc2ccccc2)n(C)c1=O,-0.39
10,C/C(=C(\C#N)C(=O)NCCCN1CCOCC1)N(C)C,0.122
11,COc1ccc(N2CCN(CCNC(=O)CCN3C(=O)COc4ccccc43)CC2)cc1,0.72
12,CCNS(=O)(=O)c1ccc(NC(=O)Nc2cccc(OC)c2)cc1,2.45
13,O=C(NCCC1=CCCCC1)C1CCN(Cc2cnn(-c3ccccc3)c2-n2cccc2)CC1,3.61 (active)
14,CCOC(=O)c1sc(NC(=O)C(CC)Sc2nccn2C)nc1C (configuration not stated),0.459
15,COC(=O)c1cc(C(=O)CSc2nc(C)cc(C)n2)ccc1O,-0.00415
16,COc1ccccc1N1CCN(C(=O)c2cc(-c3ccc(Cl)c(Cl)c3)on2)CC1,-0.0802
17,Cc1ccccc1Nc1nnc(C)c(=O)[nH]1,-0.209
18,O=C(CSc1nc2ccccc2o1)N1CCN(c2ccccc2)CC1,-0.706
19,COC(=O)c1ccccc1NC(=O)c1cncc(Br)c1,0.529
20,CCOc1ccc(CN(Cc2ccco2)C(c2cccs2)c2nnnn2C(C)(C)C)cc1 (configuration not stated),17.1 (active)
21,Cc1nnc(SCCCn2c(N3CCCCC3)nc3c2c(=O)[nH]c(=O)n3C)s1,-0.0644
22,COc1cccc(N2C(=O)C3CCCN3C2c2ccc(F)cc2)c1 (configuration not stated),-0.0377
